High-throughput results deposited in PubChem by National Center for Advancing Translational Sciences (NCATS).
This is a sample that favours compounds with a hit; in the whole collection about 3.2% have one here.
TexasRed fluor – alters Texas Red total fluorescence, flagging assay interference | AID 1479 | TRb/SRC2 Texas Red total fluorescence interference | 280,000 compounds, 0.29% hits | Potency, µM (top dose mostly 106 µM); active = well fitted curve in either direction with a large enough effect; inconclusive = small, poorly fitted or top-dose-only effect
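Human TRb ligand-binding domain at 0.6 uM with 20 nM Texas Red SRC2 peptide in Tris buffer containing 1 uM T3 and 5% DMSO, incubated with compound 5 h at ambient temperature. Total fluorescence (555/632 nm) calculated as parallel + 2 × perpendicular.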
Tau FP inhib – inhibitors of human tau fibril formation; P10636; Potency, µM (highest dose often 57.7 µM), most hits filed as inhibitors; K18 P301L tau heparin fibrillization, Alexa594 FP, 6 h; 280,000 compounds, 0.39% hits; note: nearly all actives have a fitted effect of over 55% in size
Target sequence (P10636 561-689 P618L limits assumed): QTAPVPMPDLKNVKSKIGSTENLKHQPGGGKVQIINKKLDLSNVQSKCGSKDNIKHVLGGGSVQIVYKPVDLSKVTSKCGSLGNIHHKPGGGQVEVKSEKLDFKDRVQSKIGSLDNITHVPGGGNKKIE
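Human tau K18 […] P301L fragment, 15 uM unlabeled plus 0.24 uM Alexa 594-labeled tau (final), with compound and 20 uM heparin in 100 mM sodium acetate pH 7; 6 hr at 37 C, then Alexa 594 FP read.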
Tau fluor counter – counter-screen for tau fibril formation inhibitors; Potency, µM (doses to about 57.7 µM); tau K18 P301L Alexa594 fluorescence, heparin fibrillization; 280,000 compounds, 0.93% hits; note: nearly all actives have a fitted effect of over 55% in size
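Human K18 P301L tau (15 uM unlabeled plus 0.24 uM Alexa 594-labeled, final) in 100 mM sodium acetate pH 7 was mixed with compound and 20 uM heparin and incubated 6 hr at 37 C.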
Tau fibril ThT – blocks human tau fibril formation measured by thioflavin T; Potency, µM (doses to about 57.4 µM), usual class: inhibitors; P10636; recombinant tau K18 P301L (four-repeat tau fragment), heparin-induced fibrillization, ThT fluorescence; AID 1460; 270,000 compounds, 2.1% hits; note: nearly all actives have a fitted effect of over 55% in size
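Heparin-induced (20 uM) aggregation of recombinant human K18 P301L tau, 15 uM unlabeled with 0.24 uM labeled, pH 7 acetate buffer, 6 hr at 37 C with compound. Fibrils quantified by 30 uM ThT fluorescence after 1 hr ambient incubation.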
TRb SRC2 PPI – disrupts binding of human TR beta to SRC2; P10828; TRbeta-SRC2 peptide binding, fluorescence polarization; receptor liganded with 1 µM T3; 280,000 compounds, 0.065% hits; Potency, µM (highest dose often 106 µM), actives largely listed as inhibitors; note: nearly all actives have a fitted effect of over 50% in size
Target sequence (P10828 whole entry, looked up): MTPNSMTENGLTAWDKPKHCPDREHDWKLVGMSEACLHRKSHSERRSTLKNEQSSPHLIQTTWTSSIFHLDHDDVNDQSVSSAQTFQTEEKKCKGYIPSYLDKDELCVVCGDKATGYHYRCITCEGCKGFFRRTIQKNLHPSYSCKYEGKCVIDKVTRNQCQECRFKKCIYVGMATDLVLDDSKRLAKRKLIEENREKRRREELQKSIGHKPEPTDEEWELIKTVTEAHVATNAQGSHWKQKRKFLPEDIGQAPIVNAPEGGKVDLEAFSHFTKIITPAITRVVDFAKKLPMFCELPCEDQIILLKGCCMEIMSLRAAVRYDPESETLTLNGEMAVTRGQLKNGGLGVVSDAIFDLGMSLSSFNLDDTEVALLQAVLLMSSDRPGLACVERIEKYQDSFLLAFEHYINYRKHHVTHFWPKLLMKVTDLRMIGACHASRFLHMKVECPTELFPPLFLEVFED
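Each compound concentration gave % activity, normalized to unbound and bound Texas Red SRC2 controls, from polarization read after 5 hr ambient incubation with T3-loaded human TRb LBD.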
GoLoco inh red – blocks human Gai1 binding to RGS12 GoLoco peptide, red readout | 230,000 compounds, 0.44% hits | Gai1:RGS12 GoLoco peptide FP, rhodamine, 10 min | P63096 | Potency, µM (series often up to 61.6 µM), most hits filed as inhibitors | AID 880; active = well fitted inhibition curve with a large enough effect, not every such curve was filed as active; inactive = no such curve, though single readings can be large or run the other way; note: nearly all actives have a fitted effect of over 30% in size
Of the large screens only hits and unclear results are named; the others gave an inactive call; [ ] = another dose, or the depositor's remark. Unless noted, calls come from the whole dose curve; as a rule, active = well fitted curve in the direction sought with a large enough effect; inconclusive = small, poorly fitted or top-dose-only effect, or another doubt; inactive = no such curve, though single readings can be large; an effect the other way counts as inactive or inconclusive.

Cc1ccc(NC(=O)/C(C#N)=C/c2cc(C)n(-c3ccc(F)cc3)c2C)cc1C	none (no result: GoLoco inh red)
COc1ccc(-c2c(-c3ccc(OCC(=O)NN)cc3O)n[nH]c2C(F)(F)F)cc1	Tau FP inhib inconclusive, Tau fluor counter 22.4µM[quencher], Tau fibril ThT inconclusive
Cc1cc(-c2nsc(=O)o2)c(S(C)(=O)=O)s1	Tau FP inhib inconclusive, Tau fibril ThT 31.6µM
O=c1ncccn1[C@@H]1O[C@H](CO)[C@@H](O)[C@H]1O	none (no result: Tau FP inhib, Tau fluor counter, Tau fibril ThT, GoLoco inh red)
CN1CCc2c(sc3c2C(=O)NC(c2ccccn2)N3)C1 (stereo unspecified)	TexasRed fluor 44.7µM[fluorescent], Tau FP inhib inconclusive, TRb SRC2 PPI 10µM, GoLoco inh red 28.2µM
O=C(Nc1ccccc1)c1cc(Cl)ccc1O	none (no result: Tau FP inhib, Tau fluor counter, Tau fibril ThT, GoLoco inh red)
Clc1ccc(N/N=C/c2cccnc2)cc1	Tau fluor counter 16µM[quencher], Tau fibril ThT inconclusive
COc1ccc(/C=C/C(=O)NC(=S)Nc2cc([N+](=O)[O-])ccc2O)cc1OC	Tau FP inhib inconclusive, Tau fibril ThT 1.58µM
C[N+](C)(C)CCOC(=O)C1(c2ccccc2)CCCC1	GoLoco inh red 7.1µM
COc1ccc([N+](=O)[O-])cc1NC(=S)NC(C)=O	none
Cn1c(O)c(/C=C2\C=Nc3ccccc32)sc1=Nc1ccc(C(=O)O)cc1	none (no result: Tau fibril ThT)
CCOC(=O)Cn1c2[n+](c3ccccc31)CC(O)CS2 (stereo unspecified)	GoLoco inh red 16µM
O=C(CC1Nc2ccccc2NC1=O)Nc1cc(Cl)cc(Cl)c1 (stereo unspecified)	Tau fluor counter 14µM[quencher], Tau fibril ThT inconclusive
Cc1ccc(CNC(=O)CCCN2C(=O)c3cccnc3Oc3ccc(Cl)cc32)cc1	TexasRed fluor 18µM[quencher] (no result: GoLoco inh red)
O=C1CCCC=C1[C@H](O)CCCCBr	none (no result: GoLoco inh red)
COc1ccc(CNC(=O)CN2C(=O)c3cccnc3Oc3ccc(C)cc32)cc1	TexasRed fluor 20µM[quencher] (no result: GoLoco inh red)
CC[N+]1=C(C)C(C)(C)c2cc(C)ccc21	TexasRed fluor 40µM[fluorescent], Tau FP inhib inconclusive, Tau fluor counter 0.71µM[fluorescent], Tau fibril ThT 3.5µM, TRb SRC2 PPI inconclusive
CC(Sc1cccc[n+]1[O-])C(=O)Nc1cccc([N+](=O)[O-])c1 (stereo unspecified)	none
CC(=O)c1ccc(NC(=O)c2cc3sccc3n2Cc2ccc(Cl)cc2)cc1	Tau FP inhib 10µM, Tau fluor counter inconclusive (no result: GoLoco inh red)
COC(=O)C1=C(C(=O)OC)[C@@H]2N(C)c3ccccc3[C@@]23C[C@@H](C(=O)OC)N(S(=O)(=O)c2ccc(C#N)cc2)C3=N1	none
COc1cccc(NS(=O)(=O)c2ccc3[nH]cc(C(=O)NCCC(C)C)c(=O)c3c2)c1	Tau FP inhib inconclusive, Tau fluor counter inconclusive
COC(=O)NC(CCc1ccccc1)C(C(=O)OC)C(=O)OC (stereo unspecified)	none
CCOc1cc(/C=C2\CCC/C(=C\c3cc(Cl)c(O)c(OCC)c3)C2=O)cc(Cl)c1O	Tau FP inhib inconclusive, Tau fluor counter inconclusive, Tau fibril ThT 8.9µM
C=CCOc1nc(OCC=C)nc(OCC=C)n1	none (no result: Tau FP inhib, Tau fluor counter, Tau fibril ThT, GoLoco inh red)
CCOc1cc(/C=N/N=C2/NC(=O)C(CC(=O)O)S2)ccc1OCc1ccc(Cl)cc1Cl (stereo unspecified)	Tau fibril ThT inconclusive
CN(C)CCNC=C(C(=O)Nc1ccc(Cl)cc1Cl)C(=O)Nc1ccc(Cl)cc1Cl	Tau FP inhib 10µM, Tau fluor counter inconclusive
O=C(O)/C=C\C(=O)Nc1ccc2c(c1)-c1ccccc1C2	none (no result: TexasRed fluor, Tau FP inhib, Tau fluor counter, Tau fibril ThT, TRb SRC2 PPI)
C[C@@H]1CC[C@]2(C(=O)O)CC[C@]3(C)C(=CCC4[C@@]5(C)C[C@@H](O)[C@H](O)[C@@](C)(CO)C5[C@H](O)C[C@]43C)C2[C@H]1C (stereo partly specified)	none
COc1ccccc1NC(=O)c1c(NCc2ccc(C)o2)sc2c1CCCCC2	Tau FP inhib inconclusive, Tau fluor counter inconclusive, Tau fibril ThT 25µM (no result: GoLoco inh red)
N#C/C(=C\c1c[nH]c2ccccc12)C(=O)c1ccc(O)c(O)c1	Tau fluor counter 16µM[quencher], Tau fibril ThT 10µM
COc1ccc(/C=C/C(=O)c2cc(Cl)ccc2O)c(OC)c1	Tau fibril ThT 15.8µM
COC(=O)N1C(/C=C/c2ccc3c(c2)OCO3)=Cc2ccccc2C1CC(C)=O (stereo unspecified)	none
Oc1c(C=Nc2ccccc2Cl)[nH]c2ccccc12	Tau FP inhib inconclusive, Tau fluor counter inconclusive, Tau fibril ThT 40µM
O=C(O)c1ccncc1.O=C(O)c1ccncc1.[Cl][Pt]([Cl])([Cl])[Cl]	none (no result: TexasRed fluor, Tau FP inhib, Tau fluor counter, Tau fibril ThT, TRb SRC2 PPI)
Nn1cnc2c([nH]c3ccccc32)c1=O	TexasRed fluor 1122µM[quencher]
CCOc1ccccc1-c1nnc2n1N=C(c1ccc(OC)cc1)CS2	none (no result: Tau FP inhib, Tau fluor counter, Tau fibril ThT, GoLoco inh red)
CC(=O)NCCNc1nc(-c2cccnc2)nc2ccccc12	none (no result: TexasRed fluor, Tau FP inhib, Tau fluor counter, Tau fibril ThT, TRb SRC2 PPI)
CCC12CCCN3CCc4c(n(c5ccccc45)C(O)(C(=O)OC)C1)C32 (stereo unspecified)	Tau FP inhib inconclusive, Tau fluor counter inconclusive, Tau fibril ThT 17.8µM
Clc1cccc(Cl)c1/C=N\Nc1nccs1	none
C=C(C(=O)C(C)(C)O)C(O)c1ccc([N+](=O)[O-])cc1 (stereo unspecified)	none
CC(C)CCNC(=O)c1c[nH]c2ccc(S(=O)(=O)Nc3cccc(C(F)(F)F)c3)cc2c1=O	Tau FP inhib 14µM, Tau fluor counter inconclusive (no result: GoLoco inh red)
Cc1nc(NC2CCCCC2)c2nc(-c3ccccc3)n(CC3CCN(C)CC3)c2n1	none
COc1ccc2c(c1)C(c1cc(OC)c(OC)c(OC)c1)CC(=O)O2 (stereo unspecified)	none
N#CC1=C(Nc2ccccc2Cl)SC(c2ccccc2O)NC1=O (stereo unspecified)	Tau FP inhib 32µM, Tau fibril ThT inconclusive
